Screening data (PubChem)
FBW7 activator – human FBW7 E3 ligase activation, primary screen. normalized activity (activation), % at 26.1 µM. actives 0.13% (n = 650,000). Q969H0. AlphaScreen FBW7–phospho-cyclin E peptide binding, activator screen. AID 1259310; in the data active = normalized activity above about 1.9%;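 also: purified mutant Fbw7 with reduced substrate affinity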
Target sequence (Q969H0 whole entry, looked up): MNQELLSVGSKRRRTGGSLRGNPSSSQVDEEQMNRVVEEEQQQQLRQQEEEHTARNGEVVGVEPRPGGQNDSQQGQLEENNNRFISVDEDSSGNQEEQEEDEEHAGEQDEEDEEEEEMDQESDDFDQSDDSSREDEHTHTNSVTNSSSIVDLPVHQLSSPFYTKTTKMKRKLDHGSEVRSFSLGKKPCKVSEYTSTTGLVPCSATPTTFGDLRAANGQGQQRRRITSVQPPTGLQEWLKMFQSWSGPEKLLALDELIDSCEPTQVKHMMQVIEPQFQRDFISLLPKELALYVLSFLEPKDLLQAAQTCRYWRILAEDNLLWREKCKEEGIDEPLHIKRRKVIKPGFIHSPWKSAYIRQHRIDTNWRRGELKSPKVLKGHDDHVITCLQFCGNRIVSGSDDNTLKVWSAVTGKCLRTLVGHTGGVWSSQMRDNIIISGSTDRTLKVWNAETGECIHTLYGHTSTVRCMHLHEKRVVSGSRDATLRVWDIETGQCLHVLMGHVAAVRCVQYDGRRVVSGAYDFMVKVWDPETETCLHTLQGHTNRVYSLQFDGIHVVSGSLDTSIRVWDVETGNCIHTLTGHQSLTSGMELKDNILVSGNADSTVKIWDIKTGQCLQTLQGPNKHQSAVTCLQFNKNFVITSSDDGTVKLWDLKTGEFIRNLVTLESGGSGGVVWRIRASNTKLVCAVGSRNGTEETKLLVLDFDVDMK
GPR151 activ – activators of human GPR151. Q8TDV0. PathHunter beta-arrestin GPR151 cells, luminescence. activation, % at 11.2 µM. actives 1% (n = 650,000); in the data active = activation above about 4.9%;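 also: 0% = median of compound wells and 100% = cells with positive control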
MITF primary – human MITF inhibition, primary screen; O75030; AlphaScreen MITF homodimerization, bead proximity signal; inhibition, % at 2.6 µM; actives 0.91% (n = 650,000); AID 1259374; in the data active = inhibition above about 50%;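 also: 0% = vehicle wells with protein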
TEAD-YAP block – TEAD-YAP interaction inhibition | HEK-TIYL cells, TEAD-Gal4/YAP UAS-luciferase luminescence | inhibition, % at 9.12 µM | actives 1.4% (n = 640,000) | AID 1259422; in the data active = inhibition above about 32%;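 also: 0% = median of test compound wells and 100% = reference inhibitor wells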
MITF inh conf – confirmation of human MITF inhibitors; AID 1259372; inhibition, % at 2.6 µM; AlphaScreen MITF homodimerization, biotin/His-MITF beads; shares compounds with MITF primary; actives 16% (n = 4,700);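 active = inhibition above a cutoff derived from the DMSO control wells, cut at about 28% in these data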;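 also: 0% = MITF dimer wells with DMSO only; inhibitors lower the bead chemiluminescence by keeping MITF from dimerizing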
AlphaScreen DR – AlphaScreen optical interference, dose response counter-screen; shares compounds with MITF primary; AlphaScreen optical interference counterscreen, cell-free; IC50, µM; actives 6% (n = 480); AID 1259373; call rule not given here
AS interf ctr – AlphaScreen optical interference, counter-screen; shares compounds with MITF primary; LysRS AlphaScreen counterscreen, signal interference, triplicate; inhibition, % at 2.6 µM; actives 7.6% (n = 4,700);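 active = inhibition above a cutoff derived from the DMSO control wells, cut at about 30% in these data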
* = called active by the depositor; x = no result shown. An excerpt weighted towards active compounds, which were near 3.5% of everything screened.

SMILES	FBW7 activator	GPR151 activ	MITF primary	TEAD-YAP block	MITF inh conf	AS interf ctr	others
COc1ccc2[nH]c(C)cc(=O)c2c1	0	1	12	11	x	x
O=P(O)(O)C(O)(CCNC(=S)Nc1ccccc1)P(=O)(O)O	0	-1	85*	4	67*	6	AlphaScreen DR=>6.8
O=C(Nc1ccc(S(=O)(=O)N2CCCCC2c2cccnc2)cc1)c1ccc2c(c1)OCO2 (stereo unspecified)	0	0	-1	10	x	x
COc1cc(CN2CCN(Cc3cc(OC)c(OC)c(OC)c3)CC2)c([N+](=O)[O-])cc1OC	0	0	58*	-4	15	18
CC(C)(C)C(=O)COC(=O)c1cccc(N2C(=O)c3ccccc3C2=O)c1	0	0	53*	1	7	-2
COc1cc(CN2CCN(C3CCCC3)CC2)cc(OC)c1OC	0	3	65*	11	28*	21	AlphaScreen DR=>6.5
Cc1cccc(C(=O)Nc2ccc3nc(SC(C)C(=O)Nc4c(C)cc(C)cc4C)sc3c2)c1 (stereo unspecified)	0	2	0	-7	x	x
O=C(CN1CCN(CC(=O)c2ccco2)CC1)Nc1ccccc1F	0	1	66*	-10	9	14
CCOC(=O)c1[nH]c2ccccc2c1NC(=O)OC	0	-1	-4	-10	x	x
O=C(CSc1cccc2cccnc12)N1CCCCC1	0	0	-8	-19	x	x
COc1ccc(CN2CCN(C(=O)c3ccncc3)CC2)c(OC)c1	0	0	60*	-16	17	-5
Fc1cccc(F)c1CNCC1NCCc2ccccc21 (stereo unspecified)	0	1	78*	8	-3	9
C=CCc1cccc(OC)c1OCCCN1CCN(C)CC1	0	-1	78*	6	-9	1
COC(CNC(=O)c1sc2nc(-c3ccccc3)cn2c1C)OC	0	-1	-3	-31	x	x
O=C1N[C@H](Cc2ccc(O)cc2)C(=O)N2CCN(C(=O)NC3CCCCC3)C[C@H]12	0	0	76*	7	70*	-9	AlphaScreen DR=>6.5
CC(NCCN(C)C)C(=O)Nc1ccc2c(c1)OCO2 (stereo unspecified)	0	0	73*	3	3	2
Cc1cc(C(C)(C)C)ccc1OCCCn1ccnc1	0	1	19	4	x	x
O=C(CNC1CCCCC1)Nc1ccccc1N1CCOCC1	0	0	55*	-7	7	14
CCOC(=O)CNC(=O)CSc1ncnc2scc(-c3ccc(Cl)cc3)c12	0	-1	-1	-10	x	x
N/C(=N\N=C(/N)c1ccccn1)c1ccccn1	-1	-6	107*	61*	100*	100*
O=C(/C=C/c1cn(-c2nc(-c3ccccc3)c3cc(Br)ccc3n2)[n+](-c2ccccc2)c1)c1ccccc1	0	-1	77*	-18	6	10
COc1oc(-c2ccc(C)cc2)nc1C(F)(F)F	2	-1	10	14	x	x
COc1ccccc1C(=O)Nc1ccc(S(=O)(=O)Nc2nccc(C)n2)cc1	0	-1	6	-1	x	x
CC(=O)Nc1ccc(CN(CCN(C)C)Cc2ccccc2)cc1	0	0	59*	2	-3	0
O=C(NC1CCCCC1)c1cnc(N2CCN(c3ncccn3)CC2)c2ccccc12	0	-1	2	0	x	x
SMILES	FBW7 activator	GPR151 activ	MITF primary	TEAD-YAP block	MITF inh conf	AS interf ctr	others
COc1ccc(NS(=O)(=O)c2ccc(NC(=O)c3cccc([N+](=O)[O-])c3)cc2)cc1	0	0	3	33*	x	x
COc1ccc(OC)c(CN2CCN(Cc3cccnc3)CC2)c1	0	-1	82*	11	-11	0
Cn1c(=O)c2ccccc2n2c(SCC(=O)NC3CCCCC3)nnc12	0	1	73*	4	2	15
O=C(CNCc1ccc(Cl)cc1)Nc1ccccc1N1CCOCC1	0	0	61*	-1	5	11
COCc1cc(=O)[nH]c(Nc2nc3ccccc3o2)n1	-1	-1	65*	0	75*	101*
O=c1[nH]c(N2CCCC2)nc2c1CN(Cc1ccnc3ccccc13)CC2	0	-1	9	2	x	x
COCC(=O)N1CCN(Cc2csc(-c3ccccc3)n2)CC1	0	1	14	-31	x	x
CCOc1ccc(N(CC(=O)NCCc2ccc(OC)c(OC)c2)S(C)(=O)=O)cc1	0	1	3	2	x	x
CCc1cc(C(=O)Cc2ccc(OC)cc2)c(O)cc1O	0	1	-6	1	x	x
O=C(c1ccc(F)cc1)N1CCN(Cc2cccc(F)c2)CC1	0	1	58*	4	4	4
Cc1ccc(S(=O)(=O)Nn2c(SCC(=O)c3ccc(F)cc3)nc3ccccc3c2=O)cc1	0	1	2	2	x	x
Cn1c(=O)n(C)c2cc(/C=C(\C#N)C(N)=S)ccc21	0	2	3	2	x	x
COc1ccc(CNc2cc(C)nc(-c3ccccc3)n2)cc1	0	-1	4	-5	x	x
CC(=O)N1/C(=C/c2ccncc2)C(=O)c2ccccc21	0	-2	5	-1	x	x
O=C1COc2cc(-c3c(N4CCCC4)c(=O)c3=O)ccc2N1	0	-3	13	-4	x	x
Cc1ccc(CSc2nc3ccsc3c(=O)n2CCCC(=O)NCCc2ccccc2)cc1	0	-1	1	14	x	x
Fc1cccc(Nc2nc(Cl)nc(Cl)n2)c1	0	1	7	2	x	x
O=C(Nc1cc(OCC(F)(F)F)cc([N+](=O)[O-])c1)c1cc2ccccc2oc1=O	0	0	-14	-4	x	x
O=C(NN1C(=O)c2ccc(Oc3ccc([N+](=O)[O-])cc3)cc2C1=O)c1ccco1	0	-1	58*	-73	1	4
CCc1ccccc1Nc1nc(-c2cccc(NC(C)=O)c2)cs1	0	5	53*	-2	7	14
Cc1[nH]c(=O)[nH]c1C(=O)CCCCC(=O)OCC(=O)c1ccc(Br)cc1	-1	1	114*	8	112*	93*
COc1ccccc1CN1CCC(N2CCN(c3ccccc3)CC2)CC1	0	0	68*	-6	-5	-5
CCn1ccc(C(=O)Nc2nc(-c3ccccn3)cs2)n1	-1	3	83*	-23	73*	101*
S=C(Nc1ccc(Cl)cc1)Nc1ccccn1	0	0	1	-27	x	x
COc1ccc(-c2nc(NCCCN3CCCC3=O)c3ncn(C(C)C)c3n2)cn1	0	-2	10	17	x	x
O=S(=O)(Nc1cccc(-c2ccc3nncn3n2)c1)c1cccc(C(F)(F)F)c1	0	-1	16	-8	x	x
COc1cc(CN2CCN(C/C=C/c3ccccc3)CC2)cc(OC)c1OC	0	-1	67*	-5	2	13
CC(C)CS(=O)(=O)Nc1ccc2c(c1)N(C(=O)c1cccs1)CC2	0	0	6	-2	x	x
O=C(c1cccnc1)N1CCN(Cc2cccc(Oc3ccccc3)c2)CC1	0	-1	70*	10	-5	3
Cc1cc(OCCCN2CCN(C)CC2)cc(C(C)C)c1	0	0	70*	-1	11	23
